Records with an inconclusive call do not appear. Where a call stands in place of a potency, no number is given. Calls of active or inactive are those of the source. Calls follow the shape of the dose curve; as a rule, active = well fitted inhibition curve with a large enough effect in the repeat runs; inconclusive = weak or mixed curves; inactive = no such curve, though single readings can be large or run the other way.
Each molecule was assayed against Cytochrome P450 3A4 (Homo sapiens) (UniProt P08684) (assay: Cytochrome P450 Family 3 Subfamily A Member 4 (CYP3A4) small molecule antagonists: luciferase reporter qHTS assay (AID 1671201; also: nearly all actives have a fitted effect of over 50% in size)). Settings: P450-Glo CYP3A4 enzyme, luciferin luminescence, 1 h; series mostly up to 115 µM.
Cytochrome P450 3A4 (Homo sapiens), sequence (P08684 whole entry, looked up): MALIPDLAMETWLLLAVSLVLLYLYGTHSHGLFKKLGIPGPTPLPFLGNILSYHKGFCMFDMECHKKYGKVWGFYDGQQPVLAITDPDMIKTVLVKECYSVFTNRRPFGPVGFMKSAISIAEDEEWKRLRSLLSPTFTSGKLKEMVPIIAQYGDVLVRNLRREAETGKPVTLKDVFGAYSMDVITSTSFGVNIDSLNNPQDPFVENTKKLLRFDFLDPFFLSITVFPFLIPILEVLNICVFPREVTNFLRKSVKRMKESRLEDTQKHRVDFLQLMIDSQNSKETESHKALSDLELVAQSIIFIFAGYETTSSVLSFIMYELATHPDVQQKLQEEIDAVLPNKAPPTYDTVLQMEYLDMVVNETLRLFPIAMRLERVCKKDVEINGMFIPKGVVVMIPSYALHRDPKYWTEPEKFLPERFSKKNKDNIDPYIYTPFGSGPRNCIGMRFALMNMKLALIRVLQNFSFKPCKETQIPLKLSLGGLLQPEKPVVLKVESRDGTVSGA
In short: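 Proluciferin-to-luciferin conversion by CYP3A4, NADPH-regenerated, 1 h RT; luminescence read as RLU. Ketoconazole as control.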
CC(C)(C)C(O)C(Oc1ccc(-c2ccccc2)cc1)n1cncn1 (stereo not drawn) was tested, and the Potency was 448 nM (active).
With CC1(C)[C@H](C(=O)O[C@H](C#N)c2cccc(Oc3ccccc3)c2)[C@@H]1/C=C(\Cl)C(F)(F)F the Potency was “inactive”.
C[C@@H]1O[C@@H](O[C@H]2C[C@@H](O)[C@]3(CO)[C@H]4[C@H](O)C[C@]5(C)[C@@H](C6=CC(=O)OC6)CC[C@]5(O)[C@@H]4CC[C@]3(O)C2)[C@H](O)[C@H](O)[C@H]1O was tested, and the Potency was “inactive”.
Potency is read from the fitted curve at half-maximal effect.
